The list is not random: actives were taken first. Their share in the collection is about 6%.
Sfp PPTase inh = inhibitors of Bacillus subtilis Sfp phosphopantetheinyl transferase | Biochemical Sfp PPTase activity, qHTS | Potency, µM, actives largely listed as inhibitors | 310,000 compounds, 3.5% hits;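 note: the enzyme is Sfp with the accession as filed and its product quenches rhodamine fluorescence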
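Sfp 15 nM + cpd, 15 min RT; start w/ rhodamine-CoA 5 uM, BHQ-2-YbbR 12.5 uM (final); 50 mM Hepes pH 7.6, 10 mM MgCl2, 0.01% NP-40, 0.01% BSA; read 525/598 nm at 0 and 30 min.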
Tau fluor cs = counter-screen for tau fibril formation inhibitors | AID 1463 | Potency, µM (top dose mostly 57.7 µM) | tau K18 P301L Alexa594 fluorescence, heparin fibrillization | 280,000 compounds, 0.93% hits; note: nearly all actives have a fitted effect of over 55% in size
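Human K18 P301L tau (15 uM unlabeled plus 0.24 uM Alexa 594-labeled, final) in 100 mM sodium acetate pH 7 was mixed with compound and 20 uM heparin and incubated 6 hr at 37 C.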
Tau FP inhib = inhibitors of human tau fibril formation; AID 1468; P10636; Potency, µM (highest dose often 57.7 µM), actives largely listed as inhibitors; K18 P301L tau heparin fibrillization, Alexa594 FP, 6 h; 280,000 compounds, 0.39% hits; note: nearly all actives have a fitted effect of over 55% in size
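FP of Alexa 594-tau after heparin (20 uM) induction. Substrate: human K18 P301L, 15 uM unlabeled, 0.24 uM labeled. Buffer 100 mM sodium acetate pH 7. 6 hr, 37 C.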
Tau fibril ThT = blocks human tau fibril formation measured by thioflavin T. recombinant tau K18 P301L (four-repeat tau fragment), heparin-induced fibrillization, ThT fluorescence. 270,000 compounds, 2.1% hits. P10636. Potency, µM (highest dose often 57.4 µM), hits mostly inhibitors; note: nearly all actives have a fitted effect of over 55% in size
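Aggregation was driven by heparin (20 uM final) acting on recombinant tau […] bearing P301L in 100 mM sodium acetate pH 7; fibrils were detected with Thioflavin T.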
PLK1 PBD block = inhibitors of human PLK1 polo-box domain binding; Plk1 PBD binding of FITC phosphopeptide, fluorescence polarization; Potency, µM, actives largely listed as inhibitors; 360,000 compounds, 2.8% hits; AID 720504; note: series mostly up to about 57 µM; nearly all actives have a fitted effect of over 65% in size
Target sequence (P53350 whole entry, looked up, the tested form may be a part): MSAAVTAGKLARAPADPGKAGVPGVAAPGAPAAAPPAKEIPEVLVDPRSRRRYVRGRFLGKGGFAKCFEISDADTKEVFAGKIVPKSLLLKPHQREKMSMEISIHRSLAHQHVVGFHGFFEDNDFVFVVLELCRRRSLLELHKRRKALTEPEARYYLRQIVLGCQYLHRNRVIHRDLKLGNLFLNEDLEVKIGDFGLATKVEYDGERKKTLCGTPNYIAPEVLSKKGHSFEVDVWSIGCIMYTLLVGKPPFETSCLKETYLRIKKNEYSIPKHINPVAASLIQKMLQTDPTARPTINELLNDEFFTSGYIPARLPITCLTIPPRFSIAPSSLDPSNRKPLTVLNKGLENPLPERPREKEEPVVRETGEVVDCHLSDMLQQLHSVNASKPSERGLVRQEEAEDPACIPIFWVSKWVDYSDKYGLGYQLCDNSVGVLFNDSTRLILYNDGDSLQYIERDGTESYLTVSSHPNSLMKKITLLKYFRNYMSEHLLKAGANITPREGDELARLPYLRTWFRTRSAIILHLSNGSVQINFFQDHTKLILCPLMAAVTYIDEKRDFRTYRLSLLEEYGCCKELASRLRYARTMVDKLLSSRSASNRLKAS
VDR inhibitor = vitamin D3 receptor (human) inhibition. P11473. VDR-SRC2-3 peptide fluorescence polarization, 2 h. Potency, µM, most hits filed as inhibitors. 400,000 compounds, 0.93% hits. AID 504847
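The screen uses fluorescence polarization to detect compounds that interfere with recruitment of the SRC2-3 coactivator peptide to VDR; plates are read after 2 h at room temperature.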
A number is an active result; 0 = inactive; ? = inconclusive; - = no result given; [ ] = another dose, or the depositor's remark. Calls come from the whole dose curve; as a rule, active = well fitted curve in the direction sought with a large enough effect; inconclusive = small, poorly fitted or top-dose-only effect, or another doubt; inactive = no such curve, though single readings can be large; an effect the other way counts as inactive or inconclusive.

SMILES | Sfp PPTase inh | Tau fluor cs | Tau FP inhib | Tau fibril ThT | PLK1 PBD block | VDR inhibitor
COc1ccc(CCCNC(=O)C2Cc3c(-c4ccc5c(c4)OCO5)ccnc3O2)cc1 (stereo not drawn) | - | - | - | - | 0 | -
CCOc1ccc(NS(=O)(=O)c2ccc3[nH]c4c(c3c2)CCCCC4)cc1 | - | 14µM[quencher] | 0 | 0 | - | 0
O=C(O)c1ccc(-c2ccc(-c3ccccc3)cc2)o1 | ? | 0 | 0 | 0 | - | 89µM
CCOC(=O)c1ccc2nc(C(F)(F)F)[nH]c(=O)c2c1 | 0 | 0 | 0 | 0 | 26.7µM | 0
O=C(NCCCc1ccccc1)c1nn(-c2ccccc2F)nc1CO | - | 0 | 0 | 0 | - | 0
CC1=C(C(=O)N2CCCCCC2)CC(CC(=O)NC2CC2)C(=O)N1Cc1ccccc1 (stereo not drawn) | - | - | - | - | 0 | -
CC(=O)c1ccc(NC(=O)CNCC(c2ccccc2)N(C)C)cc1 (stereo not drawn) | 79µM | 0 | 0 | 0 | 19µM | ?
COc1ccc(CN2C(=O)/C(=C/c3ccc(-c4ccc(Cl)c(C(=O)O)c4)o3)SC2=S)cc1 | 50µM | 0 | 0 | ? | - | -
COCCn1c(SCc2cnc(-c3ccccc3)s2)nnc1-c1ccncc1 | 0 | 0 | 0 | 0 | 27µM | 0
Cc1ccc(NC(=O)c2oc3ccccc3c2NC(=O)c2ccc(F)c(F)c2)cc1 | - | 0 | ? | 0 | - | 0
COc1cc(CNCCc2ccccc2)cc(Cl)c1OCc1ccccc1 | 32µM | 0 | 0 | 0 | 0 | 0
Cc1nc2cnc(N(C)C)nc2n(C2CC2)c1=O | 0 | - | - | - | - | 0
CNc1nc(Oc2cccc(F)c2)c2sccc2n1 | - | - | - | - | 0 | -
O=C(Cn1c(=O)n(Cc2ccco2)c(=O)c2c3c(sc21)CCCCC3)c1ccccc1 | 56µM | 0 | 0 | ? | 0 | 0
CCN1/C(=C/c2ccc3cc(C)ccc3[n+]2CC)Sc2ccccc21 | 11µM | 0 | ? | 18µM | 0 | 0
c1cncc(-c2ccc3ncnc(NC4CCNCC4)c3c2)c1 | 0 | - | - | - | - | 0
Nc1c(C(=O)NC2CCCC2)c2nc3ccccc3nc2n1/N=C/c1ccco1 | 0 | 0 | 0 | 0 | 0 | 0
Cc1cc(C)c2oc(-c3cccc(NC(=O)c4ccc(-c5cccc([N+](=O)[O-])c5)o4)c3)nc2c1 | - | ? | 0 | ? | - | 0
Nc1nc(C2C(=O)CCCC2=O)cs1 | 56µM | 0 | 0 | 0 | 0 | 0
COc1ccc(C(=O)NCCCN2CCOCC2)cc1 | 0 | - | - | - | 0 | 0
Cc1cc(C(=O)OCC(=O)NC(C)C)c2ccccc2n1 | 0 | 0 | 0 | - | 12µM | ?
COc1cc(NC(=O)C(c2ccccc2)c2ccccc2)c(C(=O)O)cc1OC | 0 | - | - | - | 0 | 0
O=C(c1c[nH]c(C(=O)C(Cl)(Cl)Cl)c1)c1c(F)cccc1F | 0 | - | - | - | 5.3µM | ?
CN(C)c1ccc(/C=N/NC(=O)C(O)(c2ccccc2)c2ccccc2)o1 | 2.82µM | 0 | 0 | ? | 0 | ?
COc1cc2c(cc1OC)C(c1ccc(Cl)cc1)N(c1ccc(C)c(F)c1)C(=O)C2 (stereo not drawn) | - | 0 | 0 | ? | - | 0
SMILES | Sfp PPTase inh | Tau fluor cs | Tau FP inhib | Tau fibril ThT | PLK1 PBD block | VDR inhibitor
CCCSc1nc(-c2ccc(OC)cc2)cc(-c2ccccc2OC)c1C#N | - | ? | 25.1µM | 22.4µM | - | ?
Cc1ccccc1NC(=O)c1nc(S(C)(=O)=O)ncc1Cl | 0 | - | - | - | ? | 40µM
COc1ccccc1CNC(=O)COC(=O)Cn1cnc2c1c(=O)n(C)c(=O)n2C | - | - | - | - | 0 | -
C/C(CCC(C)C)=N\Nc1cc(C)c2ccccc2n1 | 28µM | 0 | 0 | ? | 0 | ?
CC1(Cn2ccnn2)[C@H](C(=O)O)N2C(=O)C[C@H]2S1(=O)=O (stereo partly drawn) | 0 | 0 | 0 | 0 | - | 0
CN(C)S(=O)(=O)c1cccc(NC(=O)COC(=O)c2cc(-c3cccc(Br)c3)nc3ccccc23)c1 | 0 | ? | 12.6µM | 0 | 0 | 0
NC(N)=NS(=O)(=O)c1ccc(NC(=S)NC(=O)c2ccc3c(c2)OCO3)cc1 | ? | 0 | 0 | 0 | 24µM | 0
Oc1ccccc1N=Nc1nc(-c2ccccc2)c(-c2ccccc2)[nH]1 | 0 | 11µM[quencher] | 0 | 4.5µM | 0 | 0
Cc1cccc(N2C(=O)C(CC(=O)Nc3ccccc3)N(C3CCCCC3)C2=O)c1 (stereo not drawn) | - | 0 | 0 | 0 | - | 0
O=C(O)c1ccc(N/N=C/c2cc3ccccc3nc2Cl)cc1 | 0 | - | - | - | 0 | ?

Source: PubChem (National Center for Advancing Translational Sciences (NCATS))
